Reference: PubChem BioAssay (EPA / NIEHS)
Inconclusive results are not listed. The source made the active and inactive calls. How the source made its calls: active means hit-call score of the fitted dose curve at least 0.9, where 1 is the maximum; inconclusive means response in the unintended direction; inactive means score below 0.9.

Test: Tanguay_ZF_120hpf_CFIN_legacy: (Legacy) Oregon State University Tanguay Lab 120 Hour Post-fertilization zebrafish Assay for Caudal Fin Malformation (AID 2283649)
Experimental: Tanguay_ZF_120hpf_legacy is a whole embryo, multiplexed endpoint assay using zebrafish larvae exposed for 120 hours post fertilization on a 96-well plate.Tanguay_ZF_120hpf_CFIN_legacy is one of one assay component(s) measured or calculated from the Tanguay_ZF_120hpf_legacy assay. It is designed to make measurements of zebrafish development as detected with brightfield microscopy of developing zebrafish embryos.Data from the assay component Tanguay_ZF_120hpf_CFIN_legacy was analyzed into 1 assay endpoints. This assay endpoint, Tanguay_ZF_120hpf_CFIN_legacy, was analyzed in the positive analysis fitting direction relative to DMSO as the negative control and baseline of activity. Using a type of morphology reporter, gain-of-signal activity can be used to understand changes in developmentals as they relate to the whole embryo. To generalize the intended target to other relatable targets, this assay endpoint is annotated to the zebrafish development intended target family, where the subfamily is caudal fin morphogenesis.
Zebrafish husbandry: Tropical 5D wild-type adult zebrafish were housed in at an approximate density of 1000 per 100 gallon tank at the Sinnhuber Aquatic Research Laboratory, Oregon State University, Corvallis, OR. Each tank was kept at standard laboratory conditions of 28C on a 14-h light/10-h dark photoperiod in fish water consisting of reverse osmosis water supplemented with a commercially available salt (Instant Ocean). Spawning funnels were placed into the tanks the night prior, and embryos were collected and staged. To increase bioavailability, the chorion was enzymatically removed using pronase (63.6mg/ml, >/= 3.5U/mg, Sigma-Aldrich: P5147) at 4 hours post fertilization (hpf) using a custom automated dechorionator.Chemical exposures: Six hpf dechorionated embryos were placed 1 embryo per well in a 96-well plate prefilled with 90 ul of EM using automated embryo placement systems (AEPS). Ten microliters of each row of dilution plate 2 was added to 2 exposure plates. The final DMSO concentration used was 0.64% (vol/vol). Thirty-two embryos were also exposed to 5uM trimethyltin chloride (positive control). Plates were sealed to prevent evaporation and foil covered to reduce light exposure and kept in a 28C incubator. Embryos were statically exposed until 120 hpf. At 24 hpf, embryos were assessed for photomotor response using a custom photomotor response analysis tool (PRAT) and for developmental toxicity endpoints (MO24: mortality at 24 hpf, DP: developmental progression, SM: spontaneous movement, and NC: notochord distortion). At 120 hpf, locomotor activity was measured using Viewpoint Zebralab and assessed for 18 endpoints. Zebrafish acquisition and analysis program (ZAAP), a custom program designed to inventory, acquire, and manage zebrafish data, was used to collect developmental endpoints as either present or absent (i.e., binary responses were recorded). If mortality occurred for an embryo (at either 24 or 120 hpf), the non-mortality endpoints were not measured.

SMILES | outcome
CCCCCCCCCCCCCCO | inactive
O=C(O)c1cccc(C(=O)O)c1 | inactive
OC[C@H]1O[C@@H]2O[C@H]3[C@H](O)[C@@H](O)[C@@H](O[C@H]4[C@H](O)[C@@H](O)[C@@H](O[C@H]5[C@H](O)[C@@H](O)[C@@H](O[C@H]6[C@H](O)[C@@H](O)[C@@H](O[C@H]7[C@H](O)[C@@H](O)[C@@H](O[C@H]1[C@H](O)[C@H]2O)O[C@@H]7CO)O[C@@H]6CO)O[C@@H]5CO)O[C@@H]4CO)O[C@@H]3CO | inactive
OCCOCCOCCO | inactive
CCc1ccc(O)c(C(C)(C)C)c1 | inactive
OC(Cn1cncn1)(Cn1cncn1)c1ccc(F)cc1F | inactive
CCCCN1C(=O)[C@@H]([C@H](O)C2CCCCC2)NC(=O)C12CCN(Cc1ccc(Oc3ccc(C(=O)O)cc3)cc1)CC2 | inactive
c1ccc2ncccc2c1 | inactive
CCCCCCCC/C=C\CCCCCCCC(=O)OC[C@@H](O)[C@H]1OC[C@H](O)[C@H]1O | inactive
C=CCc1cc(S(=O)(=O)c2ccc(O)c(CC=C)c2)ccc1O | inactive
CCCCCCOC(=O)CC(CC(=O)OCCCCCC)(OC(=O)CCC)C(=O)OCCCCCC | inactive
CCCCOC(=O)c1ccccc1 | inactive
C[C@]12C=CC(=O)C=C1CC[C@H]1[C@@H]3C[C@@H](O)[C@](O)(C(=O)CO)[C@@]3(C)C[C@H](O)[C@@]12F | inactive
CCCc1ccccc1 | inactive
CCN(CC)C(=S)SSC(=S)N(CC)CC | inactive
Cc1ncc([C@@H](CCCCCCc2ccc3c(n2)NCCC3)CC(=O)O)cn1 | inactive
CCCCCCCC1CCC(=O)O1 (stereo not given) | inactive
CCOC(N)=O | inactive
COS(C)(=O)=O | inactive
CCn1nc(C)c2c1C(=O)NCC(c1ccc(O)cc1)=N2 | inactive

SMILES | outcome
O=c1[nH]cnc2c1ncn2[C@H]1CC[C@@H](CO)O1 | inactive
C[C@@H](Oc1ccc(CNC(=O)c2cccnc2Oc2ccc3c(c2)OCO3)c(F)c1)C(=O)O | inactive
Cn1cc[nH]c1=S | inactive
Cc1nc(-c2ccccn2)ncc1C(=O)Nn1cc(C)c2cc(F)ccc21 | inactive
CCCOc1ccc(S(=O)(=O)N2CCN(CC)CC2)cc1-c1nc2c(CC)n(Cc3ccccn3)nc2c(=O)[nH]1 | inactive
OCc1ccccc1 | inactive
CCc1cccc(CC)c1N | inactive
CC(C)c1nnc2ccc(-c3ocnc3-c3cc(F)ccc3F)cn12 | inactive
CCCC(CCC)C(=O)O | inactive
NC(=O)N(O)[C@@H]1COc2cc(OCc3ccccc3)ccc21 | inactive
CNC(C)=O | inactive
CC(C)C(=O)Nc1ccc([N+](=O)[O-])c(C(F)(F)F)c1 | inactive
CCCCC(CC)C(=O)OCCOCCOCCOC(=O)C(CC)CCCC (stereo not given) | inactive
CC[C@H](C)C(=O)O[C@H]1C[C@H](O)C=C2C=C[C@H](C)[C@H](CC[C@@H](O)C[C@@H](O)CC(=O)O)[C@H]21 | inactive
COCc1nnc(-c2ccc[n+]([O-])c2)n1-c1c(Cl)c(Cl)cc2[nH]c(=O)c(=O)[nH]c12 | inactive
CCOc1ccc2[nH]cc(C(=O)NCc3ccccc3)c(=O)c2n1 | inactive
O=S1(=O)CCCO1 | inactive
O=C(O)c1ccc2c(c1)nc(C(=O)NC1CCN(C3CC3)CC1)n2Cc1cc(-c2ccc(Cl)s2)on1 | inactive
Cc1ccc(S(=O)(=O)NC(=O)NN2CCCCCC2)cc1 | inactive
NNC(=O)c1ccncc1 | inactive
